Five molecules from PubChem BioAssay can be followed below.

Each structure is given as a SMILES string. Activity calls are given as the source filed them.

The target in one experiment is Albumin (Bos taurus) (UniProt P02769). The experiment in a line: compounds binding labelled BSA control protein – biochemical, small-molecule microarray, Alexa647 label, 635/667 nm fluorescence, artefact control for SMM control protein annotation, profiling panel (AID 1118).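 Further: score merges 667 nm emission intensity and signal-to-noise per printed compound spot.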 The conditions noted are these: BSA-A647 binding, fluorescence 635 nm, higher = more signal.
Experiment [1] in a line: probe aXIP binding to arrayed compounds – biochemical, NeuroSMM set, 635/667 nm fluorescence, primary screen (AID 1119).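 Further: probe is the protein aXip251-270 applied at 1 µg/mL to compound-printed slides; binding of probe to printed compounds measured as 667 nm fluorescence plus signal to noise.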 The conditions noted are these: small-molecule microarray, higher = more signal, called active from +8 up or from −8 down.
Experiment [2] is described as follows: probe aNOTCH3 binding on compound microarray – biochemical, small-molecule microarray, 635/667 nm fluorescence, primary screen (AID 1120).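 Further: probe is a biotin-tagged antibody raised against NOTCH3 rather than NOTCH3 protein; score merges spot fluorescence near 667 nm with spot signal to noise.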 The conditions noted are these: higher = more signal.
Experiment [3] in a line: probe aNOTCH2 binding on compound microarray – biochemical, small-molecule microarray, 635/667 nm fluorescence, primary screen (AID 1121).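 Further: score merges feature fluorescence read at 667 nm with its signal to noise.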 The conditions noted are these: higher = more signal.
The target of experiment [4] is Carbonic anhydrase 2 (Homo sapiens) (UniProt P00918). Briefly: compounds binding carbonic anhydrase 2 – biochemical, small-molecule microarray, Alexa647-labelled CAII, profiling panel (AID 1122). To be noted: CAII-A647 binding fluorescence, higher = more signal.
Experiment [5] can be described thus: COS7 lysate on small-molecule microarray, probe aHis, 635 nm (AID 1123).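 Further: z-score combines 667nm fluorescence intensity with signal-to-noise per printed compound spot.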 To be noted: COS7 cell lysate, fluorescence, higher = more signal.
A short description of experiment [6]: probe aLAP1 signal on lysate-treated microarray – cell lysate, small-molecule microarray, COS7 lysate, primary screen (AID 1124).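 Further: lysate comes from COS7 cells expressing LAP1 and is applied at 0.3 µg/mL; score merges spot fluorescence near 667 nm with signal-to-noise over triplicate slides.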 To be noted: probe aLAP1, fluorescence, higher = more signal.
Another experiment relates to Sam68 (KHDRBS1). Briefly: compounds binding KHDRBS1 protein – biochemical, small-molecule microarray, 635 nm fluorescence, primary screen (AID 1125).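 Further: score merges 667 nm channel intensity with signal to noise over triplicate slides.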 The conditions noted are these: higher = more signal.
For experiment [7], the system named is Chordin-like protein 2 (CHRDL2). The experiment in a line: compounds binding chordin-like 2 – biochemical, small-molecule microarray, 635 nm fluorescence, primary screen (AID 1126).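 Further: printed compound slides probed with Chrdl2 protein at 4 µg/mL for 1 h at 4 C; score merges 667 nm emission intensity with signal to noise over three replicate slides.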 The conditions noted are these: fluorescence 635 nm, higher = more signal.
In experiment [8] the target is Concanavalin-A (Canavalia ensiformis) (UniProt P02866). The experiment in a line: compounds binding concanavalin A lectin – biochemical, small-molecule microarray, Alexa647 label, 635 nm, artefact control for SMM control protein annotation, primary screen (AID 1127).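 Further: z combines 667 nm emission intensity with signal-to-noise across three replicate slides.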 To be noted: ConA-A647 binding fluorescence, higher = more signal.
Experiment [9] can be described thus: compounds binding Alexa647 anti-His antibody – biochemical, small-molecule microarray, 635 nm fluorescence, artefact control for SMM control protein annotation, primary screen (AID 1128).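 Further: score merges feature fluorescence with signal-to-noise for each printed compound spot.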 To be noted: higher = more signal.
In experiment [10] the test system is Human papillomavirus type 1a E7 protein (residues 1-88). The experiment in a line: HPV1a E7 small-molecule binders, primary screen, biochemical, small-molecule microarray, residues 1-88, 635 nm (AID 1129). To be noted: small-molecule microarray binding, fluorescence 635 nm; higher = more signal.
The target of experiment [11] is Focal adhesion kinase 1 (Homo sapiens) (UniProt Q05397). The experiment in a line: PTK2 protein binding on printed compound slides – biochemical, small-molecule microarray, 635/667 nm fluorescence, BSA, DTT, primary screen (AID 1130).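 Further: composite of spot emission at 667 nm and signal to noise over triplicate slides.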 The conditions noted are these: 635 nm fluorescence, higher = more signal.
Experiment [12] relates to Fibrinogen (Alexa647-labelled). The experiment in a line: Alexa647-fibrinogen binding to printed small molecules – biochemical, small-molecule microarray, 635/667 nm fluorescence, artefact control for SMM control-protein annotation, profiling panel (AID 1131).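 Further: z-score merges 667 nm fluorescence with per-spot signal-to-noise over triplicate slides.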 To be noted: fibrinogen-A647 binding fluorescence, higher = more signal.
The target in experiment [13] is Follistatin (Homo sapiens) (UniProt P19883). Briefly: FST protein binding to printed compounds – biochemical, small-molecule microarray, 635/667 nm fluorescence, primary screen (AID 1132). The conditions noted are these: 635 nm fluorescence, higher = more signal.
Experiment [14] concerns the target Fibroblast growth factor 2 (Homo sapiens) (UniProt P09038). The experiment in a line: basic fibroblast growth factor binding to printed compounds – biochemical, small-molecule microarray, 635/667 nm fluorescence, primary screen (AID 1133). To be noted: FGF2, fluorescence 635/667, higher = more signal.
The nature of experiment [15]: JC-1 mitochondrial potential readout, lung cancer cells – cell-based, A549, JC-1 fluorescence, basal, 24 h, 100 nL, profiling panel (AID 1138).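 Further: A549 lung adenocarcinoma cells under basal conditions with no added stimulus; test concentration not given here.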 To be noted: higher = more signal.
Another experiment has as its system Lefty1. Briefly: Lefty1 protein binding to printed compounds – biochemical, small-molecule microarray, 635/667 nm fluorescence, primary screen (AID 1139). To be noted: fluorescence 635/667, higher = more signal.
Experiment [16] deals with wheat germ agglutinin (Triticum aestivum), Alexa647-labelled. Briefly: Alexa647-WGA lectin binding to printed small molecules – biochemical, small-molecule microarray, 635/667 nm fluorescence, artefact control for SMM control-protein annotation, profiling panel (AID 1140).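 Further: score merges 667 nm feature emission with signal to noise over triplicate slides.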 The conditions noted are these: WGA-A647 binding, 635 nm fluorescence, higher = more signal.
In experiment [17] the target is Luciferin 4-monooxygenase (Photinus pyralis) (UniProt P08659). The experiment in a line: inhibition of purified Photinus pyralis luciferase – biochemical, luminescence, purified enzyme, 2006 set, primary screen (AID 1141).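 Further: cell-free assay with purified firefly luciferase at 100 ng per well in PBS; test concentration not given here.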 To be noted: purified firefly luciferase, SteadyGlo luminescence, 30 min; higher = more signal, called active from +8 up or from −8 down.
Luciferin 4-monooxygenase (Photinus pyralis), sequence (P08659 whole entry, looked up): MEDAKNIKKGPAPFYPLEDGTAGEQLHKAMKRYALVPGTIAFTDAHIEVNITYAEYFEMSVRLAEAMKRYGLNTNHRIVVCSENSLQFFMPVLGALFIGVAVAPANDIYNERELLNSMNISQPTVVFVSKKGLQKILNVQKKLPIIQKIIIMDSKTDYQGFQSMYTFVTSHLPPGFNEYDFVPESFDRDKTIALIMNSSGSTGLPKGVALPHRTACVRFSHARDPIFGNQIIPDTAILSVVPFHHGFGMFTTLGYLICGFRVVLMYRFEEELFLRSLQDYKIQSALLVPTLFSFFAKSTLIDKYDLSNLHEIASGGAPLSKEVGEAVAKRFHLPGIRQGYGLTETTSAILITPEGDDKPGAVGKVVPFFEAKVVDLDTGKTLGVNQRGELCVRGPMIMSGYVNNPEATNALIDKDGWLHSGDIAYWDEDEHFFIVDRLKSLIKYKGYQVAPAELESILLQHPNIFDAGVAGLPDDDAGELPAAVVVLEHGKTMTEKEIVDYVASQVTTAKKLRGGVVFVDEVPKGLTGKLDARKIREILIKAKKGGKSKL

Focal adhesion kinase 1 (Homo sapiens), sequence (Q05397 whole entry, looked up): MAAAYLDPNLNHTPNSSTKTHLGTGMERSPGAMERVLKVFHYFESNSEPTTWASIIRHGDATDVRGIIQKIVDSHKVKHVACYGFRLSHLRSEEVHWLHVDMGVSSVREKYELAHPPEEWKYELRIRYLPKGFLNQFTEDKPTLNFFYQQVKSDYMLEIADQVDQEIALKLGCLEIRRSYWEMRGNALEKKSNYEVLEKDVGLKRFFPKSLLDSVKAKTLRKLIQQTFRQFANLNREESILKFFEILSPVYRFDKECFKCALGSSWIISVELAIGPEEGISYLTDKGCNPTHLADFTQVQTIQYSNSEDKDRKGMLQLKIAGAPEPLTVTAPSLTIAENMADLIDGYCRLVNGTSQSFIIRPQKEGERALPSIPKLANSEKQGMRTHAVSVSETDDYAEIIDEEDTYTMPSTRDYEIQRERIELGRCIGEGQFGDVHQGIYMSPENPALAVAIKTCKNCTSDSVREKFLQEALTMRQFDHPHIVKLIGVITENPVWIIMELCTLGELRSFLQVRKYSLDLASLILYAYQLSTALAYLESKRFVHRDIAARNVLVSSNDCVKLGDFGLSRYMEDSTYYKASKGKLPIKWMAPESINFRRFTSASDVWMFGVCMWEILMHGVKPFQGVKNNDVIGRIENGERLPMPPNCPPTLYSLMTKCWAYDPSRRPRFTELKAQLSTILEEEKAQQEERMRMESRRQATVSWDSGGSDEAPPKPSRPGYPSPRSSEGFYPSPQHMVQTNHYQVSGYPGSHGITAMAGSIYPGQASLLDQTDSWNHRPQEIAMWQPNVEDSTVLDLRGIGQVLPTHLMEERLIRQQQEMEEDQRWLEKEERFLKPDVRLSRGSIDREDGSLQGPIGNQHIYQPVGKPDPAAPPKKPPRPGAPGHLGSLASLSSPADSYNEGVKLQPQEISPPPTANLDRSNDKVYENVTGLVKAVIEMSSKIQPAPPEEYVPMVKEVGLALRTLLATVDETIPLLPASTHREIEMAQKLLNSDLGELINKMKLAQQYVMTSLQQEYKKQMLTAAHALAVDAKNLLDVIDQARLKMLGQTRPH
Albumin (Bos taurus), sequence (P02769 whole entry, looked up): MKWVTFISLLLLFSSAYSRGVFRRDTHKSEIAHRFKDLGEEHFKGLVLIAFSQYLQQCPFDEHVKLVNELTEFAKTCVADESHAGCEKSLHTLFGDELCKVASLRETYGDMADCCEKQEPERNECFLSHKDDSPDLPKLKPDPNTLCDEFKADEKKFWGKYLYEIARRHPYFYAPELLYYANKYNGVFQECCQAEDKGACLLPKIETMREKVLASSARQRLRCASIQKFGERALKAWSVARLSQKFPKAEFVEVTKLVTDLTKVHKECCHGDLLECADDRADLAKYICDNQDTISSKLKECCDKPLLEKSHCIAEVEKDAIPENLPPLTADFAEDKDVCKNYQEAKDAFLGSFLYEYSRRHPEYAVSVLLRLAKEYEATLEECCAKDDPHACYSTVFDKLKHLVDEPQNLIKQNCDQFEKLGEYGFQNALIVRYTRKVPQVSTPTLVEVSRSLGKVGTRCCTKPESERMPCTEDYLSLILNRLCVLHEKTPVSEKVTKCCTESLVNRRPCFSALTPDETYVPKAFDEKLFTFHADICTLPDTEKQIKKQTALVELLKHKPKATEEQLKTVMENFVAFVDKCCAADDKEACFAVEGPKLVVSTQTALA
Fibroblast growth factor 2 (Homo sapiens), sequence (P09038 whole entry, looked up): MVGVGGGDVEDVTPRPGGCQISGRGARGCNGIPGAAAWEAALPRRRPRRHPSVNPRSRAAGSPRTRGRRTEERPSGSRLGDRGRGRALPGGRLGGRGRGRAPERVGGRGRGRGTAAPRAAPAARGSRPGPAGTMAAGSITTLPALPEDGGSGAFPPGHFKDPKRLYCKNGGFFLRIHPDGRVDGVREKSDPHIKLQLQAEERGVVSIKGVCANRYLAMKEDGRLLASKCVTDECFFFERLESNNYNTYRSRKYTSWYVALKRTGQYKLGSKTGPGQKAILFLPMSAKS
Follistatin (Homo sapiens), sequence (P19883 whole entry, looked up): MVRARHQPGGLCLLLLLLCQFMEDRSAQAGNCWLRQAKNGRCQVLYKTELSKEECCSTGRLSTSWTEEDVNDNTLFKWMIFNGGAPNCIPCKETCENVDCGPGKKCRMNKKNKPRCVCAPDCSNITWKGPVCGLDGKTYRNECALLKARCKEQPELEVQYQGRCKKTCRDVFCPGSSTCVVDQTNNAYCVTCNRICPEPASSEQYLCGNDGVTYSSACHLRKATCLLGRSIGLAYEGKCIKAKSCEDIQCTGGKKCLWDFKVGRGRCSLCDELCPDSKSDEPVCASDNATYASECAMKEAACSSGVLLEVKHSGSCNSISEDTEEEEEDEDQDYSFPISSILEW
Concanavalin-A (Canavalia ensiformis), sequence (P02866 whole entry, looked up): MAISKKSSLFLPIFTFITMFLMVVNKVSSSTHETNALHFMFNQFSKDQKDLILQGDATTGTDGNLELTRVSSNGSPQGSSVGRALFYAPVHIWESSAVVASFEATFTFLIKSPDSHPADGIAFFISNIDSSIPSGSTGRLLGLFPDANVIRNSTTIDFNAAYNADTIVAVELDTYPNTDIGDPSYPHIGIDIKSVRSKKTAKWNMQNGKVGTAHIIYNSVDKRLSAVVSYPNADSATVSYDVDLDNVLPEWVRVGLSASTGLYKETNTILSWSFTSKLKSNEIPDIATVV

`NCCCCCNC(=O)[C@@H]1C[C@@H]2C(=O)N3CCC[C@H]3C(=O)N2[C@@H]1c1cccc(OCCO)c1`: the composite z-score stood at 0.533 in the experiment with Albumin (Bos taurus); 0.453 in experiment [2]; 0.294 in [3]; 0.659 in [4]; 1.68 in experiment [5]; 1.09 in experiment [6]. Besides, the composite z-score came to 1.19 with Sam68 (KHDRBS1); 1.14 in [7]; 1 in experiment [8]; 1.83 in experiment [9]; 0.689 in [10]; 1.13 in experiment [11]. Moreover, the composite z-score in experiment [12] turned out to be 0.974; in [13] it was 1.34; in experiment [14], 0.878; with Lefty1 it was 0.437; in experiment [16], 0.881. Also, in experiment [1], the composite Z-score was 1.34 (inactive). The z-score is -0.269 in experiment [15] and -0.115 (inactive) in [17].

Turning to `CS(=O)(=O)CCOC(=O)C1=CC(CCCO)=CC(c2cccs2)N(Cc2cccc(OC(F)(F)F)c2)C=C1C(=O)OCCS(C)(=O)=O` (stereo not given), the composite z-score in the experiment with Albumin (Bos taurus) was 1.03; in [2], 0.106; in experiment [3] it was -0.0358; in experiment [4], 0.809; in experiment [5], 1.1; in [6] it was 0.678. Further, the composite z-score in the experiment on Sam68 (KHDRBS1) is 1.18; in experiment [7], -0.607; in experiment [8] it was 1.16; in [9], 0.97; in [10], 1.03; in experiment [11], 0.905. Besides, the composite z-score in experiment [12] was 0.579; in experiment [13], 0.243; in [14], 0.202; with Lefty1, 0.578; in experiment [16], 1.02. Further, in experiment [1], the composite Z-score was 0.0987 (inactive). Further, the z-score in experiment [15] is 1.64; in [17] it was -2.01 (inactive).

In the case of `COc1ccc(O[C@H]2C=C[C@@H](c3ccccc3)O[C@@H]2COC(=O)CCC(C)=NOC[C@@H](C)[C@H](OCc2ccccc2)C(C)C)cc1`, the composite z-score was -0.874 with Albumin (Bos taurus); -0.155 in experiment [2]; -0.157 in experiment [3]; -0.608 in [4]; -0.52 in experiment [5]; -0.212 in experiment [6]. The composite z-score in the experiment on Sam68 (KHDRBS1) was -1.03; in [7] it was -0.522; in experiment [8], -2.04; in [9], 0.904; in [10], -0.834; in experiment [11], -0.592. Also, the composite z-score in experiment [12] was -1.24; in experiment [13] it was -0.865; in experiment [14] it was -0.621; in the experiment on Lefty1, -0.338; in experiment [16], -0.606. In addition, the composite Z-score in experiment [1] is 0.289 (inactive). The z-score in experiment [15] was -0.345; in experiment [17], 1.05 (inactive).

For `CCCNC(=O)OC[C@H]1O[C@H](CCON=CC[C@@H]2C=C[C@H](OC(C)=O)[C@@H](COC(C)=O)O2)C=C[C@@H]1Oc1ccc(OC)cc1`, the composite z-score was 0.619 with Albumin (Bos taurus); 0.0131 in [2]; -0.14 in experiment [3]; -0.0893 in [4]; 0.0884 in experiment [5]; 0.394 in experiment [6]. The composite z-score in the experiment on Sam68 (KHDRBS1) worked out at 0.911; in experiment [7] it was 0.593; in experiment [8], 0.0162; in [9] it was 0.731; in [10], 0.535; in [11], 0.474. Further, the composite z-score came to 0.733 in [12]; 0.461 in experiment [13]; 0.693 in experiment [14]; 0.561 in the experiment with Lefty1; 0.462 in experiment [16]. Also, in experiment [1], the composite Z-score was -0.263 (inactive). Besides, the z-score was -1.16 in experiment [15] and 0.985 (inactive) in [17].

Turning to `CC(=O)OC[C@H]1O[C@H](CCON=C(C)CCN2CCc3nc(-c4ccccc4)c(-c4ccccc4)cc3C2)C=C[C@@H]1OC(C)=O`, the composite z-score is 0.768 with Albumin (Bos taurus); 0.146 in [2]; -0.0877 in experiment [3]; 0.181 in experiment [4]; 0.761 in [5]; 0.466 in experiment [6]. In addition, the composite z-score with Sam68 (KHDRBS1) is 0.975; in experiment [7], -0.0682; in experiment [8] it was -0.0278; in experiment [9], -0.437; in [10], 0.0723; in [11] it was 0.186. In addition, the composite z-score in experiment [12] was 0.476; in experiment [13], 0.129; in experiment [14] it was -0.138; in the experiment with Lefty1, 0.172; in [16] it was 0.563. For the same molecule, the composite Z-score in experiment [1] was 0.607 (inactive). The results for the z-score in experiment [15] and in [17] were 1.15 and 0.938 (inactive), respectively.
